# Laboratory results from ChEMBL document CHEMBL1961873, “Compounds: GSK PKIS; Assays: Nanosyn kinase panel” (2012).
# Several values for one entry are separate records, joined by “and”; a condition that tells them apart may be missing. Identical values can stand only once.
# How the values were obtained:
# [1] = target: T1, Muscle, skeletal receptor tyrosine-protein kinase (Homo sapiens) (UniProt O15146); conditions: at 1 µM;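 also: reported value is the mean percent inhibition of MuSK kinase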
# T1 sequence (whole entry): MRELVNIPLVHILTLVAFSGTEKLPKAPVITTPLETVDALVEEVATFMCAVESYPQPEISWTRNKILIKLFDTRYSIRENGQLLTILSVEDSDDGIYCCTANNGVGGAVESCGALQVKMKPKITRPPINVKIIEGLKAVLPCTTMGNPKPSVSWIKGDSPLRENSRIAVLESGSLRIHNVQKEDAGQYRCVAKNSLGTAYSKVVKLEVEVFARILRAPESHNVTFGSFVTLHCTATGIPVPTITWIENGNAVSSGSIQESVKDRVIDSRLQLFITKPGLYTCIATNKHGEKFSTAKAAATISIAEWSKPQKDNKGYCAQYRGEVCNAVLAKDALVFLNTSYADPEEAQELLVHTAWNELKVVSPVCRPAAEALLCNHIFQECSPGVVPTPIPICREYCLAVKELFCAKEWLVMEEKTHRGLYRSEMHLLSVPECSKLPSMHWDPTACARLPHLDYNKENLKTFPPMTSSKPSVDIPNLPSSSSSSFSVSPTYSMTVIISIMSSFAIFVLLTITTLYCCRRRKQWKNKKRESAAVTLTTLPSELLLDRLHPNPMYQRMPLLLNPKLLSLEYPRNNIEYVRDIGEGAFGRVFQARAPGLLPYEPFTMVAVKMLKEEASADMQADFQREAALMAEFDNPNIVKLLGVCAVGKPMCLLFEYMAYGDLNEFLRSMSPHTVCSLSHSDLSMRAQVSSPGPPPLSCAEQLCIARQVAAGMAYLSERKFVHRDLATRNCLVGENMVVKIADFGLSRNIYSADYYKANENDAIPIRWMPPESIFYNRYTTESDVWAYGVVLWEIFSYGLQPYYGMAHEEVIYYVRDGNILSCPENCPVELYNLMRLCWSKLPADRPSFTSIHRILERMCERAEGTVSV
# [2] = target: Platelet-derived growth factor receptor alpha (Homo sapiens) (UniProt P16234); conditions: at 0.1 µM
# Chain of Platelet-derived growth factor receptor alpha (Homo sapiens) (P16234 whole entry): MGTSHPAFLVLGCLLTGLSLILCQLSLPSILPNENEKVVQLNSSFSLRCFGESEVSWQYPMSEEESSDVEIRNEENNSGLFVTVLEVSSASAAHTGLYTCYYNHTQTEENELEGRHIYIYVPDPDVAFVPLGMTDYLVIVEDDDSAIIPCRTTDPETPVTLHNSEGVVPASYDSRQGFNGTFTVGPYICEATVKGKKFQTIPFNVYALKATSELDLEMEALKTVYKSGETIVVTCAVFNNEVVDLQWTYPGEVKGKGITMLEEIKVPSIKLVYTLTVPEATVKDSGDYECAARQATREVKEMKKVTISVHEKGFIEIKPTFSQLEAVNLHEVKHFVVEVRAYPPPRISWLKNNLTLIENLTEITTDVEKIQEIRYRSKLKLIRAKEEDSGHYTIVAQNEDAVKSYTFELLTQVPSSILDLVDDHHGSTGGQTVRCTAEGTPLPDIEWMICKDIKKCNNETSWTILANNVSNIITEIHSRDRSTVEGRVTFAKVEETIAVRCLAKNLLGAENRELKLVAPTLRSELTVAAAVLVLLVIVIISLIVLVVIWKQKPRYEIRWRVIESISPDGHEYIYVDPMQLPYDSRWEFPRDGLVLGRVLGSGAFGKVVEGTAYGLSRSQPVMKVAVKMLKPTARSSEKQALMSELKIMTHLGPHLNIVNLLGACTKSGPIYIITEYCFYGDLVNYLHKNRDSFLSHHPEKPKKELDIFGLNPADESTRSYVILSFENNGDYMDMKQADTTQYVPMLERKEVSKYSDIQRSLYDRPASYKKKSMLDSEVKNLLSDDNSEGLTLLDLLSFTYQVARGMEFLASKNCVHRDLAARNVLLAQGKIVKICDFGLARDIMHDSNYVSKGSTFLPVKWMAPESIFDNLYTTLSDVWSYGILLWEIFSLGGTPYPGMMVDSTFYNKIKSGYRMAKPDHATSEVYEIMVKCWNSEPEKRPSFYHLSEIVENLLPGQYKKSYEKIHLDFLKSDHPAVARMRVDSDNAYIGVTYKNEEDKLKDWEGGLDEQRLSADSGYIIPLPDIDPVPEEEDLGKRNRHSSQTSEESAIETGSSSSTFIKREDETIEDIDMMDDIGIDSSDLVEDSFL
# [3] = target: Platelet-derived growth factor receptor alpha (Homo sapiens) (UniProt P16234); conditions: at 1 µM
# [4] = system: Platelet-derived growth factor receptor alpha (Homo sapiens), P16234 [D842V]; conditions: at 0.1 µM
# Chain of Platelet-derived growth factor receptor alpha (Homo sapiens), P16234 [D842V] (P16234 whole entry D842V): as the sequence (P16234 whole entry) above, with D842V counted along it
# [5] = system: Platelet-derived growth factor receptor alpha (Homo sapiens), P16234 [D842V]; conditions: at 1 µM
# [6] = system: Platelet-derived growth factor receptor alpha (Homo sapiens), P16234 [T674I]; conditions: at 0.1 µM
# Chain of Platelet-derived growth factor receptor alpha (Homo sapiens), P16234 [T674I] (P16234 whole entry T674I): as the sequence (P16234 whole entry) above, with T674I counted along it
# [7] = system: Platelet-derived growth factor receptor alpha (Homo sapiens), P16234 [T674I]; conditions: at 1 µM
# [8] = system: Platelet-derived growth factor receptor alpha (Homo sapiens), P16234 [V561D]; conditions: at 0.1 µM
# Chain of Platelet-derived growth factor receptor alpha (Homo sapiens), P16234 [V561D] (P16234 whole entry V561D): as the sequence (P16234 whole entry) above, with V561D counted along it
# [9] = system: Platelet-derived growth factor receptor alpha (Homo sapiens), P16234 [V561D]; conditions: at 1 µM
# [10] = target: Platelet-derived growth factor receptor beta (Homo sapiens) (UniProt P09619); conditions: at 0.1 µM;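 also: reported value is the mean percent inhibition of the kinase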
# Chain of Platelet-derived growth factor receptor beta (Homo sapiens) (P09619 whole entry): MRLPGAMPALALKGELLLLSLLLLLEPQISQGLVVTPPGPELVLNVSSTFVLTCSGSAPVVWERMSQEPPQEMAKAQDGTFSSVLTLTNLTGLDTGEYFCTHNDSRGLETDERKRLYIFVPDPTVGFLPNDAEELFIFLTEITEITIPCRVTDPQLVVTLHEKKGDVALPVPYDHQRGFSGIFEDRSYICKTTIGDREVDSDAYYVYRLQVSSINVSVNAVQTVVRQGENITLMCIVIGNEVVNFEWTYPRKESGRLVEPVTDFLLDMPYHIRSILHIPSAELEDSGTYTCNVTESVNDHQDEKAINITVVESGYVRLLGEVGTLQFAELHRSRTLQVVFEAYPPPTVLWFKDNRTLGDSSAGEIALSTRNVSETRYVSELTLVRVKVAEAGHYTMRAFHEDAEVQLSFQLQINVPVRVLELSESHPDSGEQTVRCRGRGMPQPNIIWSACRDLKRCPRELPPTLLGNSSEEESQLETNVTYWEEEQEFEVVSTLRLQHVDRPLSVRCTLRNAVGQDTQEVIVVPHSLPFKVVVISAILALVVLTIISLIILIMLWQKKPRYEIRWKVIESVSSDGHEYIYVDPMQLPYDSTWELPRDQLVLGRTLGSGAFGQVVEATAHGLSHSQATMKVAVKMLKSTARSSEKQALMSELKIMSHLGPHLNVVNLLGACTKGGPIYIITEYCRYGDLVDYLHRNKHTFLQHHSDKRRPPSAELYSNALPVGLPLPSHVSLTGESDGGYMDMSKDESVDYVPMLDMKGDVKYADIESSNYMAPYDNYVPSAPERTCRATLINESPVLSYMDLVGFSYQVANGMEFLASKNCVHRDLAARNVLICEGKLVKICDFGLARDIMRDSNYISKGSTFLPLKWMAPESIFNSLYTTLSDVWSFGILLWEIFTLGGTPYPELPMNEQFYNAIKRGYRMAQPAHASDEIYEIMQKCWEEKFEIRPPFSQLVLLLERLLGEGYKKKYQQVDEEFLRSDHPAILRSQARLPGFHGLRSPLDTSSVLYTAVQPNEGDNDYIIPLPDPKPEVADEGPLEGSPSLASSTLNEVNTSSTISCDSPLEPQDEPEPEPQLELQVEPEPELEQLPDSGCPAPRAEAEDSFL
Compound,inhibition [1],inhibition [2],inhibition [3],inhibition [4],inhibition [5],inhibition [6],inhibition [7],inhibition [8],inhibition [9],inhibition [10]
COC(=O)Nc1nc2ccc(Oc3ccc(NC(=O)Nc4cc(C(F)(F)F)ccc4F)cc3)cc2s1,85.6%,70.3%,83.5%,5.8%,22.8%,41.6%,92%,74.8%,93.7%,20.2%
c1ccc(-c2n[nH]cc2-c2ccnc(-c3ccc(OCCn4ccnc4)cc3)c2)nc1,4.35%,14.2%,64.6%,23.5%,76.1%,6.06%,6.32%,17.8%,57%,15.3%
CN(c1ccc(NC(=O)NCCN2CCOCC2)cc1)c1ccnc(Nc2ccc(CS(C)(=O)=O)cc2)n1,8.61%,51.8%,84.4%,2.7%,28.6%,63.9%,95%,61.6%,90.1%,33.7%
CN1CCC(n2cnc(-c3ccc(F)cc3)c2-c2ccnc(NCCO)n2)CC1,3.41%,13.6%,14.4%,5.63%,8.15%,7.46%,9.01%,7.95%,3.97%,8.62%
COc1ccccc1-c1cc(/C=C2\C(=O)Nc3ncc(Br)cc32)cc(Br)c1O,5.9%,11.6%,16.9%,2.43%,5.41%,8.02%,8.24%,2.82%,15.2%,6.48%
NC(=O)c1ccc2c(-c3ccnc(NCCCO)n3)c(-c3ccc(F)cc3)nn2c1,2.08%,5.5%,16.9%,4.25%,8.75%,6.06%,6.59%,4.18%,14.3%,4.83%
COc1cccc(-n2ncc3c(N/N=C/c4ccc(C(=O)NCCN(C)C)cc4)ncnc32)c1,80.3%,42.3%,74.1%,55.7%,88.8%,20.5%,78.5%,44%,85.5%,62.4%
CS(=O)(=O)CCNCc1ccoc1-c1ccc2ncnc(Nc3ccc(OCc4ccccc4)cc3)c2c1,3.07%,7.98%,15.1%,-0.69%,2.14%,4.43%,8.96%,1.67%,7.53%,0.39%
COc1cc(Nc2ncc(-c3ccccc3)o2)cc(OC)c1,4.72%,17.5%,54.3%,4.08%,12.3%,19.5%,76.4%,38.5%,64.3%,20.5%
Cc1ccc(-c2cc3c(NC(=O)C4CC4)ncnc3o2)cc1,7.78%,13.9%,38.1%,7.31%,29.8%,6.86%,32.7%,8.94%,31.9%,8.16%
NS(=O)(=O)c1ccc(N/N=C2\C(=O)Nc3ccc(C(=O)NCc4ccncc4)cc32)cc1,21.9%,23.6%,69.4%,18.8%,71.5%,3.72%,16.9%,15.6%,61.3%,45.6%
N#Cc1cccc(Nc2ncc(-c3ccccc3)o2)c1,2.86%,5.63%,17%,1.11%,3.47%,6.26%,36.3%,16.2%,36.8%,7.37%
CC1=C(C(=O)Nc2ccc3[nH]nc(C)c3c2)C(c2ccc(C(F)(F)F)cc2)CC(=O)N1 (stereo not given),23.7%,7.08%,19.3%,2.09%,6.76%,2.02%,1.41%,-0.51%,8.12%,8.62%
N#Cc1ccc2c(-c3ccnc(NC4CC4)n3)c(-c3ccc(F)cc3)nn2c1,-0.28%,2.76%,11.6%,-0.1%,6.91%,6.42%,6.15%,1.97%,8.16%,2.34%
CN1CCN(Cc2ccc(-c3cc4ncnc(Nc5ccc(OCc6cccc(F)c6)c(Cl)c5)c4s3)o2)CC1,1.12% and 8.01%,6.77% and 7.26%,16.9% and 23.4%,3.07% and 3.74%,6.44% and 9.07%,4.32% and 7.13%,13.9% and 20%,5.61% and 3.37%,13.1% and 11.5%,2.48% and 3.36%
COc1cccc(Nc2nccc(-c3cnn4ncccc34)n2)c1,25.3%,14.3%,49.3%,6.1%,47.1%,12.6%,80.7%,26.4%,64.1%,23.9%

Compound,inhibition [1],inhibition [2],inhibition [3],inhibition [4],inhibition [5],inhibition [6],inhibition [7],inhibition [8],inhibition [9],inhibition [10]
CCS(=O)(=O)c1ccc(OC)c(Nc2ncc(-c3cccc(F)c3)o2)c1,16.3%,21.1%,70.7%,11.3%,41.5%,5.36%,17.3%,21.4%,68.7%,35.7%
CCN1CCC(C(=O)Nc2n[nH]c3nnc(-c4cccc(F)c4F)cc23)CC1,4.59%,0.87%,3.69%,1.64%,2.59%,2.94%,7.18%,-0.48%,0.89%,3.08%
CCS(=O)(=O)c1ccc(OC)c(Nc2ncc(-c3cccc(C(C)=O)c3)o2)c1,4.06%,23.2%,68%,20.1%,72.8%,7.08%,8.46%,22.1%,68.2%,53.7%
NS(=O)(=O)c1cccc(N/C=C2\C(=O)Nc3ccccc32)c1,12.1%,7.39%,26.2%,4.57%,15.1%,9.22%,46.1%,5.48%,31.2%,4.88%
COc1cc(N2CCN(C(C)C)CC2)ccc1Nc1nc(Nc2cccc3ncccc23)c2cc[nH]c2n1,9.48%,2.96%,15.3%,0.2%,5.09%,2.09%,2.26%,3.08%,14.8%,1.3%
COc1cc(N2CCN(C(C)C)CC2)ccc1Nc1nc(Nc2cccc(F)c2C(=O)O)c2cc[nH]c2n1,10.5%,11.3%,12.8%,3.04%,3.08%,7.14%,8.84%,5.91%,5.37%,7.62%
CS(=O)(=O)Nc1ccc(-c2ccc3c(NC(=O)C4CC4)n[nH]c3c2)cc1,7.76%,12.9%,28.5%,3.79%,10.3%,4.77%,4.09%,5.95%,26.5%,3.96%
Cc1cc(O)cc(C)c1/C=C/c1cncc(C(=O)OC(C)(C)C)c1,3.99%,9.43%,42.6%,5.23%,14.7%,4.63%,5.73%,14.4%,51%,9.17%
O=C(O[C@H]1CN[C@H](C#Cc2cc3ncnc(Nc4ccc5c(ccn5Cc5cc(F)ccc5F)c4)c3s2)C1)N1CCOCC1,4.92%,6.05%,12.3%,2.95%,3.49%,5.88%,6.54%,7.32%,5.97%,2.48%
O=C(Nc1n[nH]c2nnc(-c3cccnc3)cc12)C1CC1,-0.99%,-0.04%,5.88%,2.16%,2.26%,1.36%,6.43%,1.61%,3.69%,1.07%
CS(=O)(=O)CCNCc1ccc(-c2ccc3ncnc(Nc4ccc(OCc5ccccc5)cc4)c3c2)o1,1.04%,4.6%,10.4%,3.6%,3.61%,3.14%,4.61%,5.39%,7.8%,3%
O=C1Nc2ccccc2/C1=C1\CCc2cc(O)ccc21,32.1%,23%,63.2%,7.24%,34.7%,45.7%,97.7%,32.4%,64.8%,11.3%
NS(=O)(=O)c1ccc(N/N=C2\C(=O)Nc3cccc(CCc4ccncc4)c32)cc1,24.2%,33.5%,60.7%,16.9%,58.5%,6.75%,34.6%,26.3%,72.3%,29.6%
CCCNc1cccc(-n2ncc3c(N/N=C/c4ccncc4)ncnc32)c1,49.9%,29.4%,78.4%,16.3%,71%,11.7%,38.2%,15.3%,68.4%,27.1%
COc1ccc(Nc2ncc(-c3ccccc3)o2)cc1OC,19.2%,25.9%,68.6%,5.83%,28.4%,42.2%,94.4%,48.8%,77%,25.5%
